From PubChem BioAssay AID1159580 (chemical genetic matrix, 2015)
Hit rate of the full screen: of about 5,500 compounds, about 2,000 (36%) were called active. About 18% were inconclusive and are not listed. Rule as the data show it: active = normalized growth mostly below about 0.91 (no sharp cut-off); inconclusive = no clear call, values can overlap the other calls; inactive = mostly above about 0.92. The list shows a part of the results.

Assay: chemical genetic growth profiling, strain panel (AID 1159580);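 also: tested at 20 µM; growth read once vehicle control cultures reached saturation at 30 °C; 1 = growth at the plate median or of vehicle wells; lower values mean less growth of the strain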
Conditions: growth OD
[1] = S. cerevisiae deletion strains, locus YAL013W, strain DEP1, stronger effect = lower value
[2] = S. cerevisiae deletion strains, locus YBR229C, strain ROT2, stronger effect = lower value
[3] = S. cerevisiae deletion strains, locus YDL101C, strain DUN1, stronger effect = lower value
[4] = S. cerevisiae deletion strains, locus YEL061C, strain CIN8, stronger effect = lower value
[5] = S. cerevisiae deletion strains, locus YGR078C, strain PAC10, stronger effect = lower value
[6] = S. cerevisiae deletion strains, locus YHR030C, strain SLT2, stronger effect = lower value
[7] = S. cerevisiae deletion strains, locus YHR087W, strain rtc3, stronger effect = lower value
[8] = S. cerevisiae deletion strains, locus YJR043C, strain POL32, stronger effect = lower value
[9] = S. cerevisiae deletion strains, locus YJR075W, strain HOC1, stronger effect = lower value
[10] = S. cerevisiae deletion strains, locus YKL190W, strain CNB1, stronger effect = lower value
[11] = S. cerevisiae deletion strains, locus YLR039C, strain RIC1, stronger effect = lower value
[12] = S. cerevisiae deletion strains, locus YLR058C, strain SHM2 (second series), stronger effect = lower value
[13] = S. cerevisiae deletion strains, locus YLR085C, strain ARP6, stronger effect = lower value
[14] = S. cerevisiae deletion strains, locus YLR262C, strain YPT6, stronger effect = lower value
[15] = S. cerevisiae deletion strains, locus YML094W, strain GIM5, stronger effect = lower value
[16] = S. cerevisiae deletion strains, locus YMR219W, strain ESC1, stronger effect = lower value
[17] = S. cerevisiae deletion strains, locus YNL153C, strain GIM3, stronger effect = lower value
[18] = S. cerevisiae deletion strains, locus YNL298W, strain CLA4 (second series), stronger effect = lower value
[19] = S. cerevisiae deletion strains, locus YNL322C, strain KRE1, stronger effect = lower value
[20] = S. cerevisiae deletion strains, locus YNR030W, strain Alg12, stronger effect = lower value
[21] = S. cerevisiae deletion strains, locus YPL055C, strain LGE1, stronger effect = lower value
[22] = S. cerevisiae deletion strains, locus YPL241C, strain CIN2, stronger effect = lower value
[23] = S. cerevisiae deletion strains, locus YPR135W, strain CTF4, stronger effect = lower value

Measured: normalized growth

O=C1ON=C(CSc2ccccc2)/C1=C/c1ccc(Cl)cc1
active: [1] 0.0593 | [2] 0.0605 | [3] 0.0787 | S. cerevisiae deletion strains, locus YDR150W, strain NUM1, stronger effect = lower value 0.0599 | [4] 0.215 | [5] 0.0528 | S. cerevisiae deletion strains, locus YGR229C, strain SMI1, stronger effect = lower value 0.522 | [6] 0.0755 | [7] 0.0592 | [8] 0.0516 | [9] 0.0832 | [10] 0.201 | [11] 0.283 | [12] 0.0598 | [13] 0.0742 | [14] 0.324 | [15] 0.343 | [16] 0.0677 | S. cerevisiae deletion strains, locus YMR263W, strain SAP30, stronger effect = lower value 0.0516 | [17] 0.0589 | [18] 0.155 | [19] 0.0609 | [20] 0.101 | [21] 0.0724 | [22] 0.0913 | [23] 0.161 | S. cerevisiae strains, strain wild type, stronger effect = lower value 0.337

O=C1ON=C(c2ccccc2)/C1=C/c1ccc(Cl)cc1
active: [1] 0.174 | [2] 0.145 | [3] 0.203 | S. cerevisiae deletion strains, locus YDL134C, strain PPH21, stronger effect = lower value 0.77 | [4] 0.637 | [5] 0.138 | [6] 0.16 | [7] 0.172 | [8] 0.198 | [9] 0.129 | [10] 0.523 | [11] 0.782 | [12] 0.311 | [13] 0.297 | [15] 0.584 | [16] 0.172 | [17] 0.105 | [18] 0.481 | [19] 0.472 | [20] 0.462 | [21] 0.11 | [22] 0.331 | [23] 0.294
inactive: [14] 0.834

COc1cccc2c1C(=O)c1c(O)c3c(c(O)c1C2=O)C[C@@](O)(C(=O)CO)C[C@@H]3OC1C[C@H](N)[C@H](O)[C@H](C)O1 (some centres undefined)
inactive: S. cerevisiae deletion strains, locus YBR171W, strain sec66, stronger effect = lower value 0.928 | S. cerevisiae deletion strains, locus YDR392W, strain spt3, stronger effect = lower value 0.919 | S. cerevisiae deletion strains, locus YGL173C, strain kem1, stronger effect = lower value 1.01 | S. cerevisiae deletion strains, locus YPL106C, strain sse1, stronger effect = lower value 1.14
active: S. cerevisiae deletion strains, locus YAL021C, strain ccr4, stronger effect = lower value 0.166 | S. cerevisiae deletion strains, locus YAL026C, strain drs2, stronger effect = lower value 0.696 | S. cerevisiae deletion strains, locus YAL030W, strain snc1, stronger effect = lower value 0.691 | S. cerevisiae deletion strains, locus YBL061C, strain skt5, stronger effect = lower value 0.708 | S. cerevisiae deletion strains, locus YBR009C, strain hhf1, stronger effect = lower value 0.282 | S. cerevisiae deletion strains, locus YBR023C, strain chs3, stronger effect = lower value 0.676 | S. cerevisiae deletion strains, locus YBR231C, strain swc5, stronger effect = lower value 0.342 | S. cerevisiae deletion strains, locus YBR279W, strain paf1, stronger effect = lower value 0.681 | S. cerevisiae deletion strains, locus YCL011C, strain gbp2, stronger effect = lower value 0.636 | S. cerevisiae deletion strains, locus YCL016C, strain dcc1, stronger effect = lower value 0.37 | S. cerevisiae deletion strains, locus YCL069W, strain vba3, stronger effect = lower value 0.718 | S. cerevisiae deletion strains, locus YCR088W, strain abp1, stronger effect = lower value 0.767 | S. cerevisiae deletion strains, locus YDL005C, strain med2, stronger effect = lower value 0.701 | S. cerevisiae deletion strains, locus YDL040C, strain nat1, stronger effect = lower value 0.762 | S. cerevisiae deletion strains, locus YDR001C, strain nth1, stronger effect = lower value 0.878 | S. cerevisiae deletion strains, locus YDR069C, strain doa4, stronger effect = lower value 0.595 | S. cerevisiae deletion strains, locus YDR137W, strain rgp1, stronger effect = lower value 0.572 | S. cerevisiae deletion strains, locus YDR159W, strain sac3, stronger effect = lower value 0.221 | S. cerevisiae deletion strains, locus YDR195W, strain ref2 1.23 [resistant] | S. cerevisiae deletion strains, locus YDR297W, strain sur2, stronger effect = lower value 0.606 | S. cerevisiae deletion strains, locus YDR334W, strain swr1, stronger effect = lower value 0.337 | S. cerevisiae deletion strains, locus YDR335W, strain msn5, stronger effect = lower value 0.431 | S. cerevisiae deletion strains, locus YEL003W, strain gim4, stronger effect = lower value 0.603 | S. cerevisiae deletion strains, locus YEL037C, strain rad23, stronger effect = lower value 0.864 | S. cerevisiae deletion strains, locus YEL061C, strain CIN8 (second series), stronger effect = lower value 0.607 | S. cerevisiae deletion strains, locus YER015W, strain faa2, stronger effect = lower value 0.49 | S. cerevisiae deletion strains, locus YER016W, strain bim1, stronger effect = lower value 0.481 | S. cerevisiae deletion strains, locus YER111C, strain swi4, stronger effect = lower value 0.766 | S. cerevisiae deletion strains, locus YER155C, strain BEM2 (second series), stronger effect = lower value 0.515 | S. cerevisiae deletion strains, locus YFR010W, strain ubp6, stronger effect = lower value 0.65 | S. cerevisiae deletion strains, locus YGL167C, strain pmr1, stronger effect = lower value 0.905 | S. cerevisiae deletion strains, locus YGL227W, strain vid30, stronger effect = lower value 0.429 | S. cerevisiae deletion strains, locus YGL240W, strain doc1, stronger effect = lower value 0.246 | S. cerevisiae deletion strains, locus YGL253W, strain hxk2, stronger effect = lower value 0.247 | S. cerevisiae deletion strains, locus YHR013C, strain ard1, stronger effect = lower value 0.35 | S. cerevisiae deletion strains, locus YHR027C, strain rpn1, stronger effect = lower value 0.496 | [6] 0.778 | S. cerevisiae deletion strains, locus YHR079C, strain IRE1, stronger effect = lower value 0.79 | S. cerevisiae deletion strains, locus YHR142W, strain chs7, stronger effect = lower value 0.538 | S. cerevisiae deletion strains, locus YJL092W, strain hpr5, stronger effect = lower value 0.691 | S. cerevisiae deletion strains, locus YJL095W, strain BCK1 (second series), stronger effect = lower value 0.622 | S. cerevisiae deletion strains, locus YJL095W, strain BCK1, stronger effect = lower value 0.781 | S. cerevisiae deletion strains, locus YJL115W, strain asf1, stronger effect = lower value 0.319 | S. cerevisiae deletion strains, locus YJL129C, strain trk1, stronger effect = lower value 0.138 | S. cerevisiae deletion strains, locus YJL154C, strain vps35, stronger effect = lower value 0.732 | S. cerevisiae deletion strains, locus YJL164C, strain tpk1, stronger effect = lower value 0.439 | S. cerevisiae deletion strains, locus YJL166W, strain qcr8, stronger effect = lower value 0.302 | S. cerevisiae deletion strains, locus YJL187C, strain SWE1, stronger effect = lower value 0.643 | S. cerevisiae deletion strains, locus YJR066W, strain TOR1, stronger effect = lower value 0.787 | S. cerevisiae deletion strains, locus YKL160W, strain elf1, stronger effect = lower value 0.56 | S. cerevisiae deletion strains, locus YKR026C, strain gcn3, stronger effect = lower value 0.849 | S. cerevisiae deletion strains, locus YKR091W, strain srl3, stronger effect = lower value 0.869 | S. cerevisiae deletion strains, locus YLL001W, strain dnm1, stronger effect = lower value 0.545 | S. cerevisiae deletion strains, locus YLL026W, stronger effect = lower value 0.623 | S. cerevisiae deletion strains, locus YLL041C, strain sdh2, stronger effect = lower value 0.602 | S. cerevisiae deletion strains, locus YLR027C, strain aat2, stronger effect = lower value 0.543 | S. cerevisiae deletion strains, locus YLR113W, strain HOG1, stronger effect = lower value 0.779 | S. cerevisiae deletion strains, locus YLR221C, strain rsa3, stronger effect = lower value 0.475 | S. cerevisiae deletion strains, locus YLR258W, strain gsy2, stronger effect = lower value 0.565 | S. cerevisiae deletion strains, locus YLR262C, strain YPT6 (second series), stronger effect = lower value 0.533 | S. cerevisiae deletion strains, locus YLR320W, strain mms22, stronger effect = lower value 0.176 | S. cerevisiae deletion strains, locus YLR342W, strain FKS1, stronger effect = lower value 0.622 | S. cerevisiae deletion strains, locus YLR357W, strain rsc2, stronger effect = lower value 0.49 | S. cerevisiae deletion strains, locus YLR370C, strain arc18, stronger effect = lower value 0.902 | S. cerevisiae deletion strains, locus YLR384C, strain iki3, stronger effect = lower value 0.651 | S. cerevisiae deletion strains, locus YML120C, strain ndi1, stronger effect = lower value 0.676 | S. cerevisiae deletion strains, locus YMR058W, strain fet3, stronger effect = lower value 0.509 | S. cerevisiae deletion strains, locus YMR129W, stronger effect = lower value 0.828 | S. cerevisiae deletion strains, locus YMR205C, strain PFK2, stronger effect = lower value 0.513 | S. cerevisiae deletion strains, locus YMR231W, strain pep5, stronger effect = lower value 0.246 | S. cerevisiae deletion strains, locus YNL071W, strain lat1, stronger effect = lower value 0.272 | S. cerevisiae deletion strains, locus YNL183C, strain NPR1, stronger effect = lower value 0.801 | S. cerevisiae deletion strains, locus YNL209W, strain ssb2, stronger effect = lower value 0.656 | S. cerevisiae deletion strains, locus YNL248C, strain rpa49, stronger effect = lower value 0.107 | S. cerevisiae deletion strains, locus YNL322C, strain KRE1 (second series), stronger effect = lower value 0.886 | S. cerevisiae deletion strains, locus YNR049C, strain mso1, stronger effect = lower value 0.798 | S. cerevisiae deletion strains, locus YOR001W, strain rrp6, stronger effect = lower value 0.469 | S. cerevisiae deletion strains, locus YOR070C, strain gyp1, stronger effect = lower value 0.569 | S. cerevisiae deletion strains, locus YOR080W, strain dia2, stronger effect = lower value 0.627 | S. cerevisiae deletion strains, locus YOR083W, strain WHI5, stronger effect = lower value 0.572 | S. cerevisiae deletion strains, locus YOR106W, strain vam3, stronger effect = lower value 0.214 | S. cerevisiae deletion strains, locus YOR231W, strain MKK1, stronger effect = lower value 0.815 | S. cerevisiae deletion strains, locus YOR265W, strain rbl2, stronger effect = lower value 0.619 | S. cerevisiae deletion strains, locus YOR270C, strain vph1, stronger effect = lower value 0.24 | S. cerevisiae deletion strains, locus YOR290C, strain snf2, stronger effect = lower value 0.589 | S. cerevisiae deletion strains, locus YPL051W, strain arl3, stronger effect = lower value 0.481 | S. cerevisiae deletion strains, locus YPL078C, strain atp4, stronger effect = lower value 0.534 | S. cerevisiae deletion strains, locus YPL240C, strain hsp82, stronger effect = lower value 0.544 | S. cerevisiae deletion strains, locus YPL256C, strain CLN2, stronger effect = lower value 0.757
